Laboratory results as given in ChEMBL document CHEMBL3433997, “St. Jude Leishmania screening dataset” (2016).

Legend:
Assay type in all cases: functional
[1] = target: Solute carrier family 2, facilitated glucose transporter member 1 (Homo sapiens) (UniProt P11166); assay: ST_JUDE_LEISH: Cytotoxicity at 2uM final concentration against transgenic Leishmania Mexicana promastigotes LmGLUT1 that are glucose transport deficient and complemented with the human glucose transporter GLUT1. Activity is measured by DNA content using SYBR green in vitro
[2] = target: Hexose transporter 1 (Plasmodium falciparum) (UniProt O97467); assay: ST_JUDE_LEISH: Cytotoxicity at 2uM final concentration against transgenic Leishmania Mexicana promastigotes LmPfHT that are glucose transport deficient and complemented with the Plasmodium falciparum hexose transporter. Activity is measured by DNA content using SYBR green in vitro
[3] = target: Glucose transporter (Leishmania mexicana) (UniProt O61059); assay: ST_JUDE_LEISH: Cytotoxicity at 2uM final concentration against transgenic Leishmania Mexicana promastigotes LmGT2 that are glucose transport deficient and complemented with the L. Mexicana glucose transporter 2. Activity is measured by DNA content using SYBR green in vitro

Sequence of Solute carrier family 2, facilitated glucose transporter member 1 (Homo sapiens) (P11166 whole entry): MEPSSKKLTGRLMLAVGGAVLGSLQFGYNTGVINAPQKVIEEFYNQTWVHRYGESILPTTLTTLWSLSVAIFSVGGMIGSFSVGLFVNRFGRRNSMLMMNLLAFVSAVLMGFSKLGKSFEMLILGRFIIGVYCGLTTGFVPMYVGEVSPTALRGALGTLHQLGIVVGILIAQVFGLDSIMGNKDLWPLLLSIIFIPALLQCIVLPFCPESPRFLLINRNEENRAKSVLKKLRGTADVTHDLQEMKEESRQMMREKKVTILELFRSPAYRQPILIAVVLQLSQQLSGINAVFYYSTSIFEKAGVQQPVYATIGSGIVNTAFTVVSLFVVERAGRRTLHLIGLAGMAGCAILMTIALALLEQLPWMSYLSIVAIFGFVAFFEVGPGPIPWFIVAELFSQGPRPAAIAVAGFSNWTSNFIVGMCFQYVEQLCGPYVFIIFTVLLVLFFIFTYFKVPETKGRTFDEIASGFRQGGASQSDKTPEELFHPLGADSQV

SMILES | inhibition [1] | inhibition [2] | inhibition [3]
Cc1cc2nc(N/C(N)=N/C(=O)NC3CCCCC3)nc(C)c2cc1C | 3.18% | 3.48% | 0.78%
COc1ccc2ncc(F)c(CCN3CCC4(CC3)COC(c3cc5c(cn3)OCCO5)=N4)c2n1 | 10.3% | 7.42% | -0.24%
CC(C)N1CCN(CCCCNc2c3ccccc3nc3ccccc23)CC1 | 33% | 41% | 22.3%
NC(=O)c1cnc2cc(-c3ccncc3)cc(Nc3ccc(NC(=O)C4CCCCC4)cc3)c2c1 | 2.17% | 2.89% | 1.29%
COc1ccccc1N1CCN(C(C(=O)NCc2ccc(C)cc2)c2ccc(C)cc2)CC1 (stereo not drawn) | -0.68% | -0.64% | -2.75%
COc1ccc(C(C(=O)NC2CCN(C[C@H](O)c3ccnc4ccc(OC)cc34)CC2)N2CCN(c3ccc(Cl)c(Cl)c3)CC2)cc1 (stereo partly drawn) | -0.26% | -2.17% | -4.15%
CCc1cn2c3c(cc(C(=O)N[C@@H](Cc4cccc(Cl)c4)[C@H](O)CNC4CCOCC4)cc13)N(C)S(=O)(=O)CC2 | 2.87% | -0.33% | 1.44%
O=C(Nc1ccc2c(c1)CCCN2S(=O)(=O)c1cccs1)c1cc([N+](=O)[O-])ccc1Cl | 5% | 8.25% | 3.5%
COC(=O)c1cccc(CNCc2cccc(-c3csc(-c4nc5ccccc5[nH]4)c3)c2)c1 | 9.3% | 8.51% | 6.38%
Cn1cncc1C(=O)Nc1cccc(-c2cccc(-c3nc4cc(F)ccc4[nH]3)c2)c1 | 4% | 3.24% | 1.75%
Cc1ccccc1NC(=O)NC1CCN(CCCCCNC(=O)/C=C/c2ccc(Cl)c(Cl)c2)CC1 | 1.77% | 2.24% | 1.9%
COc1ccc(-c2ccc(NC(=O)c3ccc(Cl)cc3)cc2)cc1CN1CCNCC1 | 1.97% | 2.41% | 2%
CN1CCN(c2ccnc3cc4ccccc4cc23)CC1 | -3.09% | -3.08% | -0.9%
COc1ccc(C(=O)N2CCC3(CC2)C(=O)N(CC(=O)NC2CCCCC2)CN3c2ccccc2)c(OC)c1 | 3.74% | 3.6% | 4.38%
CC(=O)c1ccc(NC(=O)NNC(=O)c2ccc(CCN3CCC(c4nc(COCC(F)(F)F)c(-c5ccc(F)cc5)o4)CC3)cc2)cc1 | 0.31% | 0.69% | -1.37%
Cc1cccc2nc(-c3cccc(-c4cccc(CN5CCCC5CN)c4)c3)[nH]c12 (stereo not drawn) | -0.26% | -1.1% | -2.17%
Cc1nnc2sc(-c3cccc(NC(=O)c4ccc(N5CCCCC5)c([N+](=O)[O-])c4)c3)nn12 | 0.34% | -1.03% | -0.5%
O=C(Nc1cccc(CN2CCCN(Cc3ccc(O)cc3)CC2)c1)c1cccc(C(F)(F)F)c1 | 10.5% | 9.62% | 11.3%
C=CCOc1ccc2ccccc2c1CNCCCCCCNCc1c(OCC=C)ccc2ccccc12 | 4.33% | 5.37% | 1.05%
O=C(Nc1ccccc1)Nc1cccc(-c2ccc(-c3nc4cc(C(F)(F)F)ccc4[nH]3)cc2)c1 | 4.43% | 4.53% | 5.45%
CSc1nc2cc3c(cc2n1C(=O)c1ccc(C)cc1)OCCO3 | 6.31% | 4.48% | 2.89%
Clc1ccc2c(NCCc3ccccc3)ccnc2c1 | 4.51% | 4.33% | 2.56%
C=CCn1c(=N)c(C(=O)NCc2ccc(F)cc2)cc2c(=O)n3cccc(C)c3nc21 | 3.56% | 3.45% | 2.22%
CC1CCN(Cc2ccc(NC(=O)c3cc4ccc5cccnc5c4[nH]3)cc2)CC1 | 7.7% | 7.81% | 7.77%

SMILES | inhibition [1] | inhibition [2] | inhibition [3]
CNC(=O)c1cnc(Nc2ccc(OCC(O)CN(C)C)cc2)nc1Nc1cccc(OC)c1 (stereo not drawn) | 3.9% | -2.08% | 4.47%
COc1ccc(NC(=O)[C@H](Cc2ccccc2)Nc2cc(C)nc(NCc3ccccc3C)n2)cc1 | 4.42% | 5.01% | 2.59%
CN(C)CCNC(=O)c1ccc(-c2ccc3c(Nc4ccccc4)c(C(N)=O)cnc3c2)cc1 | 1.31% | 1.74% | 2.36%
COc1cc(-c2nc(C(C)(C)CN)[nH]c2-c2ccncc2)ccc1Br | 7.38% | 11.3% | 4.8%
CN(C)CCN(C)Cc1ccc(-c2cccc(NC(=O)c3cccc(C#N)c3)c2)cc1 | 15.4% | 10.9% | 8.24%
CC(=O)Nc1ccc(C(=O)Nc2cccc(-c3ccc(-c4nc5cc(F)ccc5[nH]4)s3)c2)cn1 | 0.96% | 1.55% | 2.75%
CCc1cccc(NC(=O)/C=C/c2ccc3c(c2)CN(C)CC3)c1 | 4.53% | 2.31% | 10.2%
O=C(NCc1ccc(Cl)c(Cl)c1)c1ccc(C2CCN(Cc3ccc4[nH]cnc4c3)CC2)cc1 | 2.71% | 1.42% | 0.28%
N#Cc1cccc(C(O)CN(Cc2ccccc2)Cc2ccccc2)c1 (stereo not drawn) | 1.37% | 1.53% | 2.04%
CC(C)(C)c1ccc(CN2CCC(NC(=O)c3ccc(-c4ccccc4F)s3)CC2)cc1 | 0.69% | -2.65% | -2.5%
CN(CCCc1c[nH]c2ccccc12)CCC1CCC(NC(=O)/C=C/c2ccc(Cl)c(Cl)c2)CC1 (stereo not drawn) | 3.61% | 2.63% | 1.8%
CCc1ccc(CN2CCC(C(=O)Nc3ccc(-c4nc5ccccc5[nH]4)cc3)CC2)o1 | 31.6% | 39.6% | 25.7%
O=C(Nc1ccc(CN2CCOCC2)cc1)c1ccc(-c2ccc(Cl)cc2)o1 | -0.08% | -0.82% | -4.75%
FC(F)(F)c1ccc2[nH]ccc(=NN=CC=Cc3ccccc3)c2c1 | 0.22% | 0.25% | 4.34%
O=C(c1cccc(-c2noc(C(F)(F)F)n2)c1)N1CCN(c2nsc3ccccc23)CC1 | -0.16% | -1.92% | -1.66%
CCCCCCN1CCCN(Cc2ccc(C(=O)Nc3ccc(Cl)cc3)cc2)CC1 | 12.3% | 13.8% | 12.5%
CC(=O)Nc1cccc(C(=O)Nc2ccc(-c3cccc(-c4nc5cc(C(F)(F)F)ccc5[nH]4)c3)cc2)c1 | 2.13% | 0.32% | -0.69%
O=S(=O)(NCCN1CCCC1)c1ccc(-c2cccc(CNC3Cc4ccccc4C3)c2)cc1F | 7.61% | 2.53% | 3.93%
c1csc(-c2nc(N3CCCC3)ncc2-c2ccsc2)n1 | 0.85% | -0.18% | 1.26%
Cc1nccn1Cc1cc(C(C)(C)C)c(O)c(C(C)(C)C)c1 | 3.44% | 2.22% | 3.5%
COc1ccc(CCCc2nc(N)nc(N)c2-c2ccc(Cl)cc2)cc1 | 6.21% | 6.84% | 3.75%
CN(C)c1ccc(NC(=O)Nc2ccnc3ccc(Br)cc23)cc1 | 2.25% | 3.91% | 0.43%
Cn1cncc1C(=O)Nc1cccc(-c2ccc(-c3nc4cc(C(F)(F)F)ccc4[nH]3)cc2)c1 | 9.17% | 6.73% | 5.1%
CCOC(=O)NCCSC(C)(C)[C@H](NC(=O)[C@H](Cc1cc2ccccc2s1)[C@H](CC)N(O)C=O)C(=O)Nc1nccs1 | 0.32% | 0.28% | -0.04%

SMILES | inhibition [1] | inhibition [2] | inhibition [3]
CCc1cc(=O)[nH]c(-n2nc(C)cc2NC(=O)CC(c2ccccc2)c2ccccc2)n1 | 11.2% | 15.2% | -1.68%
CCNc1cc(C(=O)N[C@@H](Cc2ccccc2)[C@H](O)CNCc2cccc(-c3cncnc3)c2)cc(N2CCCC2=O)c1 | 3.81% | 3.48% | 4.42%
O=C(/C=C/c1ccc(Cl)c(Cl)c1)NCCCCCCN1CCN(C(=O)Nc2ccc(C(F)(F)F)cc2)CC1 | 2.86% | 3.11% | 3.19%
CC(C)(C)CC(=O)Nc1ccc(Nc2cc(-c3ccncc3)cc3ncc(C(N)=O)cc23)cc1 | -0.38% | 1.53% | 1.26%
COc1ccc(Cn2c(Nc3cccc(C(F)(F)F)c3)nc3ccc(C(=O)NCCN4CCCC4)cc32)cc1Cl | 8.87% | 6.74% | 14.2%
O=C(/C=C/c1ccc(Cl)cc1)NCCCCCN1CCCC(C(=O)Nc2ccc(Cl)c(Cl)c2)C1 (stereo not drawn) | 0.22% | 1.61% | 1.59%
CN(C)c1ccc(-c2ccc(C(=O)NC3CCN(Cc4ccccc4F)CC3)s2)cc1 | 6.98% | 0.05% | 1.85%
Cc1c(O)cccc1Nc1ccnc2ccc(C(F)(F)F)cc12 | -0.14% | 0.25% | -1.33%
COc1ccc2[nH]ccc(=NN=Cc3cccc(C)n3)c2c1 | 18.7% | 14.9% | 11.8%
O=C(Nc1ccc(Cn2ncc(N3CCCNCC3)c(Cl)c2=O)cc1)Nc1ccc(OCc2ccccc2)cc1 | -0.85% | -0.65% | -1.2%
COC(=O)c1cccc(NC(=O)NC2CCN(c3ccnc(Nc4ccc(F)cc4)n3)C2)c1 (stereo not drawn) | 2.08% | 1.14% | -0.55%
Cc1[nH]c(C)c(-c2ccc(-c3ccc(C(F)F)cc3)nc2)c(=O)c1Cl | 2.19% | 3.08% | 2.57%
Cc1c(-c2cccc(C(C)(C)NCCCN3CCCCC3)c2)cnc(N)c1C | -0.39% | -0.25% | 0.62%
Nc1nc(N)c2c3c(ccc2n1)CCC3 | 0.87% | 1.48% | 1.24%
COc1nc2c(CCN3CC[C@H](NCc4cc(C#N)c5c(c4)CCO5)[C@H](O)C3)ccnc2cc1F | 8.01% | 8.15% | 0.58%
CC(C)CNC(=O)c1cncc(-c2ccc(CN3CCC(N4CCCC4)CC3)cc2)c1 | 1.79% | 1.64% | 2.41%
COc1ccc(C2C(C(=O)Nc3cc(OC)c(OC)c(OC)c3)c3cc(OC)c(OC)cc3C(=O)N2C)cc1 (stereo not drawn) | 1.9% | 1.7% | 2.37%
Cc1ccc(O)cc1Nc1c(C(N)=O)cnc2ccc(-c3cncs3)cc12 | -2.06% | -0.39% | -1.28%
COc1ccc(OCC(=O)Nc2nc(-c3ccc(OC)cc3)c(C)s2)cc1 | 1.08% | 0.94% | -1.09%
CC(CCc1ccccc1)NCC(O)c1ccc2c(c1)S(=O)(=O)c1ccccc1N2 (stereo not drawn) | 1.67% | 1.25% | 2.14%
O=C(Nc1ccc2c(c1)OCO2)c1cc(-c2cccnc2)nc2ccc(Cl)cc12 | 3.49% | 0.67% | -0.92%
COc1ccc2ncc(F)c(CCN3CC(O)C(CNCc4ccc5c(n4)NC(=O)CS5)C3)c2c1 (stereo not drawn) | 1.08% | 1.93% | 2.84%
Cn1nc(-c2cccc(CNCc3ccccc3)c2)c2cnc(NC3CCCC3)nc21 | -0.97% | 0% | -1.01%
